# An excerpt weighted towards active compounds, which were near 7.2% of everything screened.
# Lassa entry inh: inhibitors of Lassa virus binding or cell entry; Lassa virus pseudotype entry inhibition, cell reporter; Potency, µM (doses to about 37.9 µM), for the others: at the top dose activity change, negative = inhibition, actives largely listed as inhibitors; 1.2% of 300,000 active; calls by dose curve; tested in HEK293 cells; also: nearly all actives have a fitted effect of over 50% in size
# MARV entry inh: blocks Marburg virus binding to or entry into cells. Marburg virus pseudotyped entry inhibition, cell reporter. 1.8% of 300,000 active. Potency, µM (highest dose often 37.8 µM), for inactives: at the highest dose activity change, negative = inhibition, most hits filed as inhibitors. AID 540276; calls by dose curve; tested in HEK293 cells
# FMDV inh: antivirals against foot and mouth disease virus; FMDV antiviral cell-based qHTS; Potency, µM (highest dose often 57.9 µM), without a hit: top-dose activity change, negative = inhibition, hits mostly inhibitors; 1.2% of 410,000 active; AID 1159524; calls by dose curve; tested in HEK293T cells; also: read-out not given here; nearly all actives have a fitted effect of over 45% in size
# HCV inh: inhibitors of hepatitis C virus infection | Huh7.5.1 HCVcc-Cre infection, luciferase reporter, 44 h | Potency, µM (titrated, usually from 41.8 µM), for inactives: top-dose activity change, negative = inhibition, most hits filed as inhibitors | 3.4% of 340,000 active | AID 651820
#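 HCVcc-Cre virus at an moi near 0.5 was added right after compound to cells cultured 4 h from seeding (1,000 cells/well). Luciferase activity was determined 44 h later, 15 min after substrate addition at RT.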
# Sm TGR block: blocks Schistosoma mansoni thioredoxin glutathione reductase | Q962Y6 | purified TGR, DTNB reduction, TNB absorbance 405 nm | Potency, µM (highest dose often 114 µM), inactives show at the highest dose activity change, negative = inhibition, actives largely listed as inhibitors | 3% of 360,000 active; also: nearly all actives have a fitted effect of over 60% in size
#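 First, TGR (20 nM dispensed) and NADPH were mixed with compound. Second, a 15 min room-temperature incubation followed. Third, further NADPH and then DTNB were added to start the reaction. Finally, TNB absorbance was monitored kinetically.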
# RE007 growth inh: less growth of the S. pombe RE007 Vpr strain; S. pombe RE007 Vpr strain, BacTiter-Glo ATP luminescence, 24 h; Potency, µM (series often up to 92.2 µM), for inactives: at the highest dose activity change, negative = less growth, actives largely listed as inhibitors; 0.21% of 360,000 active; AID 651644; active = well fitted falling curve with a large enough effect; inconclusive = small, poorly fitted or top-dose-only effect; inactive = no such curve, though single readings can be large or run the other way; also: nearly all actives have a fitted effect of over 50% in size
#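 Fission yeast strain RE007, carrying one chromosomally integrated HIV-1 vpr copy, was seeded at OD 0.01 in PMG+AL medium with 23 nL pinned compound. After 24 h at 30 °C and 99% humidity, viability was read by BacTiter-Glo luminescence.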
# Numbers without * were called inactive; u = inconclusive; x = not tested or not shown; [ ] = another dose, or the depositor's remark. Unless noted, calls follow the shape of the dose curve; as a rule, active = well fitted curve in the direction sought with a large enough effect; inconclusive = small, poorly fitted or top-dose-only effect, or another doubt; inactive = no such curve, though single readings can be large; an effect the other way counts as inactive or inconclusive. % is scaled to controls: 0 for no effect and ±100 for the full control effect; potency is read from the fitted curve at half-maximal effect.
SMILES,Lassa entry inh,MARV entry inh,FMDV inh,HCV inh,Sm TGR block,RE007 growth inh
CC(C)CN1CCC(=O)N([C@H](CSc2ccc(Br)cc2)Cc2ccccc2)CC1,x,x,-27.8%,37.1%,6.31µM*,4.6%
O=c1c2ccccc2nc(-c2ccco2)n1Cc1ccccc1,-0.3%,17.7%,37.9%,4.9%,50.1µM*,-7.5%
CCc1ccc(-n2c(C)nc3cc(C(=O)NCCc4ccccc4)ccc32)cc1,u,x,-4.2%,x,11.6%,x
COCCC1CCCCN1C(=O)c1cc(COc2ccc(-n3cncn3)cc2)on1 (configuration not stated),u,u,u,10µM*,-9.4%,23.6%
CC(C)=CCC/C(C)=C/CO/N=C1/C[C@@H](O)[C@@H](O)[C@@H]2[C@@H]3C(=O)N(Cc4ccc5c(c4)OCO5)C(=O)[C@H]3CC[C@H]12,x,-43.7%[14.2 µM],x,x,x,x
O=C(CSc1nnc(SCc2ccc(Cl)cc2)s1)N/N=C/c1ccc(C(=O)O)cc1,-14.8%,7.1%[46.1 µM],15.4%,10.0%,-11.0%,u
COc1cccc(-c2nc(CS(=O)CC(=O)NCCCOC(C)C)c(C)o2)c1 (configuration not stated),14.9%,-1.4%,-20.7%,2.9%,25.1µM*,-4.7%
CCCS(=O)(=O)N1CC(=O)N(c2cc(C)ccc2C)C(C)(C(=O)NC2CCCCCC2)C1 (configuration not stated),19.1%[46.1 µM],x,0.0%,x,-5.9%,x
CCCCC(=O)NC(c1ccc(C(C)C)cc1)c1ccc2cccnc2c1O (configuration not stated),x,x,-8.1%,2.82µM*,6.3%,-0.3%
O=C(Nc1ccc2c(c1)OCCO2)c1cc2sccc2n1Cc1ccc(F)cc1,-23.6%,-8.7%,-27.4%,u,2.3%,12.1%
C/C(=N\Nc1nc(-c2ccc(C)cc2)nc2ccccc12)c1ccc([N+](=O)[O-])cc1,x,x,x,x,-0.2%,x
COc1ccc2c(C)c(CCC(=O)NCc3ccc(Cl)cc3)c(=O)oc2c1C,0.9%[46.1 µM],9.5%[46.1 µM],-6.1%,x,1.7%,x
Cc1ccccc1Cn1c(CN2CCCC(C)C2)nc2c1c(=O)n(C)c(=O)n2C (configuration not stated),-1.9%[46.1 µM],13.9%[46.1 µM],-22.1%,x,7.4%,x
CC(C)(C)C1CCc2c(sc(NC(=O)C3CCCO3)c2C(N)=O)C1 (configuration not stated),17.8µM*,u,-7.6%,u,-2.7%,19.2%
CCCN1CCC(=O)N([C@H](CSc2ccc(C)cc2)CC(C)C)CC1,x,x,24.3%,-11.9%,39.8µM*,16.2%
Cc1cc(C(=O)CCl)c(C)n1-c1ccon1,u,u,22.4µM*,u,11.2µM*,-4.1%
O=C(/C=C/c1ccoc1)c1ccccc1O,0.6%,-2.6%,-3.5%,36.5%,-25.1%,-3.8%
COc1cccc(C(=O)Nc2cccc(-c3cn4ccsc4n3)c2)c1OC,-14.7%[46.1 µM],x,4.9%,x,1.0%,x
Cn1c(=O)[nH]c(=O)c2c1nc(SCCC(=O)O)n2Cc1cccc(Br)c1,-2.5%[46.1 µM],3.8%[46.1 µM],-10.6%,-1.2%,-3.0%,9.0%
CCn1cc(C(=O)NCc2ccccc2OC)c(=O)c2cc(S(=O)(=O)N3CCCCC3)ccc21,-35.5%[46.1 µM],u,-25.5%,x,-14.8%,x
O=C(Nc1cc2c(cc1C(=O)c1cccc(Br)c1)OCCO2)c1ccccc1F,-7.1%[46.1 µM],17.3%[46.1 µM],0.0%,x,-5.3%,x
CC(=O)[C@@]1(O)C(C)CC2C3C=C(C)C4=Cc5c(cnn5-c5ccccc5)C[C@]4(C)C3C(O)C[C@@]21C (some centres not stated),u,7.94µM*,-18.2%,7.08µM*,-7.1%,-0.5%
CCc1ccc(/C(C)=N/NC(=O)c2ccccn2)cc1,x,x,42.5%,-1.9%,-9.7%,-1.2%
C/C(=N\NC(=O)c1cc2ccccc2cc1O)c1cc2ccccc2o1,-44.6%,u,-24.7%,u,-0.1%,-0.9%
O=C(Nc1cccnc1)c1cc(-c2ccc(Br)cc2)nc2ccccc12,u,u,-4.8%,3.16µM*,2.7%,2.9%
Cc1ccc(S(=O)(=O)N2CCCN(c3nc4cc(C)ccc4cc3C#N)CC2)cc1,-19.0%,u,x,22.4µM*,-1.3%,-10.0%

# High-throughput results (PubChem BioAssay)
